# DAX1 inh-1 = DAX1 (NR0B1) inhibitors, primary screen, cell-based, HEK293, Gal4-DAX1, luciferase luminescence. Nuclear receptor subfamily 0 group B member 1 (Homo sapiens), P51843. HEK293 Gal4-DAX1 luciferase reporter. inhibition, % at 6.75 µM. 0.99% of 340,000 active;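 active = inhibition above the mean over all tested compounds plus 3 SD, cut at about 4.2% in these data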;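 note: 0% = DAX1-transfected cells with DMSO and 100% = empty-vector control cells with DMSO; inhibition shows as a rise in luminescence from relieved DAX1 repression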
# Target sequence (P51843 207-470 limits assumed): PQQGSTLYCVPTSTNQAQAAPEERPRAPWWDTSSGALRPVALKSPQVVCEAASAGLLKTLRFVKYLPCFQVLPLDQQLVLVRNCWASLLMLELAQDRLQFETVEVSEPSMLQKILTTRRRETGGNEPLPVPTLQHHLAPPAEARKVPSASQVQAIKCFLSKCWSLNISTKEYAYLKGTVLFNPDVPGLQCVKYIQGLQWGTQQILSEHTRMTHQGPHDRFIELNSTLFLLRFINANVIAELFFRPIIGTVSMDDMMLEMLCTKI
# ssDAF12 agonist = S. stercoralis DAF-12 nuclear receptor activators, primary screen, cell-based, luminescence, HEK293, GRIP1 co-expression, lit1-tk-luc; HEK293 ssDAF-12/GRIP1 lit1-tk-luc reporter; % of 3 µM dafachronic acid response; activation, % at 6.8 µM; 1% of 370,000 active; AID 652126, 2013;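 active = activation above the mean over all tested compounds plus 3 SD, cut at about 0.9% in these data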;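 note: 0% = DMSO-only wells and 100% = 3 µM delta7-dafachronic acid wells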
# hgDAF-12 ag = H. glycines DAF-12 receptor agonists, primary screen, cell-based, luminescence, HEK293, GAL4 fusion, UAS-luciferase | Nuclear hormone receptor DAF-12 (Heterodera glycines), GAL4 fusion | HEK293 GAL4-hgDAF12 UAS-luciferase reporter, agonist luminescence; normalized to butyrate control | activation, % at 6.8 µM | 1.8% of 370,000 active;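 active = activation above a cutoff set at the mean of all screened compounds plus 3 SD, cut at about 10% in these data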;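 note: 0% = DMSO wells and 100% = sodium butyrate wells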
# DAX1 inh-2 = DAX1 (NR0B1) inhibitors on StAR promoter, primary screen, cell-based, luminescence, SF-1 (NR5A1), full-length DAX-1; 1.1% of 370,000 active; inhibition, % at 6.8 µM; HEK293T StAR-luciferase reporter, SF-1/DAX-1 repression relief;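 active = inhibition above the mean over all tested compounds plus 3 SD, cut at about 3.6% in these data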;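 note: 0% = DAX-1 cells with DMSO and 100% = cells lacking DAX-1 with DMSO; higher inhibition means more luminescence from relief of DAX-1 repression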
# hcDAF-12 act = H. contortus DAF-12 nuclear receptor activators, primary screen, cell-based, luminescence, HEK293, lit1-tk-luc reporter. HEK293 hcDAF-12 lit1-tk-luc reporter; 0% DMSO, 100% Δ7-dafachronic acid. 1.4% of 370,000 active. activation, % at 6.8 µM;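 active = activation above the mean of all tested compounds plus 3 SD, cut at about 5.5% in these data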;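 note: 100% = response to 3 µM Δ7-dafachronic acid high control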
# PolyA inhibitor = polyadenylation inhibitors in yeast reporter cells, primary screen, luminescence, S. cerevisiae | S. cerevisiae SKY197-pL101 polyadenylation reporter, beta-gal luminescence; efflux-impaired pdr1/pdr3 knockout yeast; score 100 = 6 SD above DMSO | 0.02% of 300,000 active | activity score, % at 12 µM | AID 1875, 2009;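 active = lowest replicate activity score at least 50, where 100 means six control SD above control mean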;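 note: yeast exposed to compound for 9 h at 30 °C; higher score means more reporter readthrough which indicates perturbed polyadenylation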
# hgDAF12 ag = H. glycines DAF-12 receptor agonists, confirmation, cell-based, luminescence, HEK293, GAL4-LBD fusion. shares compounds with hgDAF-12 ag. HEK293 GAL4-hgDAF12 luciferase reporter, agonist mode; percent of butyrate response. activation, % at 6.8 µM. 80% of 3,300 active. AID 743050, 2013;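 active = mean activation over triplicate wells above the hit cutoff derived from the earlier primary screen, cut at about 11% in these data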;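 note: 0% = DMSO low control and 100% = 2 mM sodium butyrate high control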
# LXRb DAF12 ctr = LXR agonists, Gal4 luciferase reporter, confirmation, counter-screen for hgDAF-12 agonist project, cell-based, luminescence, HEK293, H. glycines campaign; shares compounds with hgDAF-12 ag; 24 h; activation, % at 6.8 µM; 3,300 tested, under 10 active; AID 743051, 2013;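 active = mean activation of the triplicate above a set limit carried over from the primary screen, none filed active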
# * = called active by the depositor; ? = inconclusive; . = no result shown. Hits are enriched below; roughly 4.1% of the tested compounds scored in any of these assays.
SMILES,DAX1 inh-1,ssDAF12 agonist,hgDAF-12 ag,DAX1 inh-2,hcDAF-12 act,PolyA inhibitor,hgDAF12 ag,LXRb DAF12 ctr
CCCN(CCC)C(=O)Nc1cc(Cl)ccc1OC,1.5,-1.3,-1.6,-0.1,-0.9,-2.7,.,.
C=CCn1c(SCC(N)=O)nc2scc(-c3ccc(C)o3)c2c1=O,2.5,0.3,20.0*,2.7,5.6*,13.0,16.7*,0.8
C=CCN(CC#Cc1ccccn1)Cc1ccc(OC)cc1OC,.,-1.8,-5.8,-2.1,-3.8,.,.,.
CS(=O)(=O)N1N=C(c2ccc(Br)cc2)CC1c1cccs1 (stereo not given),1.7,-0.9,14.4*,0.3,2.8,3.0,9.8,0.5
COc1ccc(NC(=O)N(C)C[C@H]2OCc3cn(nn3)CCCC(=O)N([C@H](C)CO)C[C@@H]2C)cc1,.,-1.0,2.0,0.8,0.1,.,.,.
c1cnc2ccc(-c3ccc4ncccc4c3)cc2c1,3.7,-0.6,14.2*,3.8*,5.3,-6.9,17.5*,0.9
CC(=O)Nc1ccc(S(=O)(=O)Nc2ccc(-n3cnnn3)cc2)cc1,-0.5,-0.5,-0.6,0.6,-0.9,.,.,.
C=CCOC(=O)c1[nH]c2c(c1C)C(=O)CC(c1ccco1)C2 (stereo not given),.,.,.,.,.,28.4,.,.
Cc1ccc(-c2nc3ccc(C)cn3c2Cc2cccc(F)c2)cc1,.,0.0,14.7*,3.6*,3.5,.,5.1,0.2
c1ccc(CSc2ncn(-c3ccccc3)n2)cc1,5.0*,-0.3,13.9*,2.2,4.5,-28.0,19.3*,0.7
Cc1ccc(NC(=O)/C=C/c2ccc3c(c2)OCO3)nc1,0.8,-0.8,16.7*,3.2,4.8,20.9,13.1*,0.8
COC(=O)c1oc2ccccc2c1NC(=O)c1ccccc1O,-0.2,-0.6,-1.2,-0.9,-0.1,-27.0,.,.
CCC(C)C(=O)OC1CCC=C2C=CC(C)C(CCC3CC(O)CC(=O)O3)C21 (stereo not given),1.6,-1.4,5.4,1.1,2.0,.,.,.
CC(C)n1c(-c2ccc(N(C)C)cc2)nc2ccccc21,0.7,0.6,16.4*,3.2,5.8*,.,6.9,0.3
COc1cccc(CNC(=O)CN2CCCc3ccccc32)c1,.,-0.3,1.2,-0.3,1.9,.,.,.
COc1ccc(C(=S)Nc2ccc(N(C)C)cc2)cc1,1.2,0.7,14.9*,4.0*,5.5,-9.5,15.3*,0.6
CCOC(=O)C1(CCCc2ccccc2)CCN(C(=O)c2ocnc2C)CC1,-0.4,-0.6,0.0,0.5,1.0,11.2,.,.
CC(=O)Nc1ccc(S(=O)(=O)N2CCC(C(=O)N[C@@H](C)C(=O)NC3CCCC3)CC2)cc1,0.2,-1.2,-2.3,0.2,-0.5,?,.,.
O=C(/C=C/c1ccco1)Nc1ccc(-c2nc3ccccc3[nH]2)cc1,-1.1,-1.2,-4.4,-1.1,-3.6,14.3,.,.
Cc1ccc(NC(=O)c2ccc3c(c2)OCCO3)cc1,-1.6,-0.5,9.1,1.8,4.8,-3.1,.,.
CC(C)(C)c1ccc(C(=O)Nc2ncn[nH]2)cc1,0.7,-0.4,13.7*,2.4,3.9,-0.4,12.6*,0.6
c1ccc(CNn2nnc3ccccc32)cc1,.,-0.6,13.9*,1.9,-1.1,.,11.5*,0.3
